Source: PubChem BioAssay
Compounds with a hit are over-represented: about 8.7% of the library has one in this group of screens.
HP1b chromo inh: inhibitors of HP1-beta chromodomain binding to methylated histone tails. P83916. AlphaScreen HP1-beta / biotin-H3K9me3 peptide binding. Potency, µM (top dose mostly 114 µM), for the others: top-dose activity change, negative = inhibition, usual class: inhibitors. 390,000 tested, 0.56% active; further: nearly all actives have a fitted effect of over 70% in size
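Compound inhibition of the preformed complex between 50 nM HP1-beta and 50 nM biotinylated H3K9me3 peptide was read by AlphaScreen. Buffer was PBS pH 7.4 with 0.01% Tween-20. Incubations ran 30 min at room temperature, with 10 ug/mL donor/acceptor beads.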
G9a block: blocks human histone lysine methyltransferase G9a. Q96KQ7. Potency, µM (series often up to 102 µM), for inactives: top-dose activity, negative = inhibition, most hits filed as inhibitors. AID 504332. 350,000 tested, 8.8% active. G9a H3K9 monomethylation, AlphaScreen, 2 h; further: on the % scale 0 is the no-effect control and ±100 the full control effect; nearly all actives have a fitted effect of over 75% in size
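G9a (20 nM) was preincubated 15 min with compound, then reacted 2 h at room temperature with 500 nM biotin-H3K9 peptide and 20 µM SAM. Monomethyl-H3K9 detected by AlphaScreen using anti-H3K9me1 antibody.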
JMJD2A Tudor inh: blocks the human JMJD2A Tudor domain | AlphaScreen JMJD2A-Tudor / H3K4me3 peptide binding | Potency, µM (series often up to 114 µM), without a hit: top-dose activity change, negative = inhibition, usual class: inhibitors | 390,000 tested, 4.4% active | O75164; further: on the % scale 0 is the no-effect control and ±100 the full control effect; nearly all actives have a fitted effect of over 50% in size
BAZ2B block: BAZ2B (human) inhibition; Potency, µM (titrated, usually from 114 µM), for the others: top-dose activity change, negative = inhibition, most hits filed as inhibitors; Q9UIF8; AlphaScreen BAZ2B-H3K14Ac peptide displacement; AID 504333; 360,000 tested, 4.4% active; further: on the % scale 0 is the no-effect control and ±100 the full control effect; nearly all actives have a fitted effect of over 60% in size
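AlphaScreen luminescence quantifies BAZ2B engagement of H3K14Ac peptide; the protein and biotinylated peptide are both at 50 nM final, buffer PBS pH 7.4 with 0.01% Tween-20, all steps at room temperature.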
Sfp PPTase inh: blocks B. subtilis Sfp PPTase activity | Q9F4F7 | Biochemical Sfp PPTase activity, qHTS | AID 1490 | 310,000 tested, 3.5% active | Potency, µM, inactives show largest response in the series, negative = inhibition, hits mostly inhibitors;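 further: the enzyme is Sfp with the accession as filed and its product quenches rhodamine fluorescence; 0% = enzyme reaction without inhibitor and -100% = no enzyme wells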
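Sfp 15 nM + cpd, 15 min RT; start w/ rhodamine-CoA 5 uM, BHQ-2-YbbR 12.5 uM (final); 50 mM Hepes pH 7.6, 10 mM MgCl2, 0.01% NP-40, 0.01% BSA; read 525/598 nm at 0 and 30 min.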
ALOX12 inh: inhibitors of human 12S-lipoxygenase ALOX12; P18054; purified 12hLO, xylenol orange hydroperoxide absorbance; Potency, µM (series often up to 108 µM), inactives show top-dose activity change, negative = inhibition, actives largely listed as inhibitors; 580,000 tested, 1.1% active; AID 1671190; further: on the % scale 0 is the no-effect control and ±100 the full control effect
Target sequence (P18054 whole entry, looked up): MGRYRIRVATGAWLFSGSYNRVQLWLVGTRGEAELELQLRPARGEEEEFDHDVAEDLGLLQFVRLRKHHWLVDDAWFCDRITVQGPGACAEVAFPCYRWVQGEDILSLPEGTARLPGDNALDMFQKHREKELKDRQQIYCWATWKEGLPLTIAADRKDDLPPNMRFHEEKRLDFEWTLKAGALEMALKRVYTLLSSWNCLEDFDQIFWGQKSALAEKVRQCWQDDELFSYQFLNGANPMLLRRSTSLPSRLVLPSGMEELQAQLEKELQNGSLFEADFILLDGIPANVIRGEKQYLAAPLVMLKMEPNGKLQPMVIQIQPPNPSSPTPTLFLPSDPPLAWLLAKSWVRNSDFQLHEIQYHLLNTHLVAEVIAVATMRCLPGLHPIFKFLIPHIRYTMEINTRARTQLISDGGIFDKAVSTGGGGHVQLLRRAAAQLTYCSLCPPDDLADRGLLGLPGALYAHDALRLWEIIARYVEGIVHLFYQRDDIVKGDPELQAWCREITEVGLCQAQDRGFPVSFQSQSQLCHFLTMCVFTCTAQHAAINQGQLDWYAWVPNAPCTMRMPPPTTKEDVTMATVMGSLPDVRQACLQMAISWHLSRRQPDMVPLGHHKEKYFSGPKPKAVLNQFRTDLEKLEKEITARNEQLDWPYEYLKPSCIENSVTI
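Purified human 12hLO (150 nM final) in 25 mM Hepes, 0.01% Triton X-100, pH 7.0 was preincubated 15 min at room temperature with compound. Then 40 uM arachidonic acid was added, 30 min. Hydroperoxide was read by Fe-XO absorbance ratio 573/405 nm.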
* = called active by the depositor; i = inactive; u = inconclusive; x = not tested or not shown; ! = not confirmed by another sample; [ ] = dose if it differs, or a comment. The call rests on the fitted dose curve; in most records, active means well fitted curve in the direction sought with a large enough effect; inconclusive means small, poorly fitted or top-dose-only effect, or another doubt; inactive means no such curve, though single readings can be large; an effect the other way counts as inactive or inconclusive. Potency means the concentration at half of the fitted maximal effect.

SMILES	HP1b chromo inh	G9a block	JMJD2A Tudor inh	BAZ2B block	Sfp PPTase inh	ALOX12 inh
O=C(Nc1cccc(OC(F)(F)F)c1)C1(CCO)CCN(c2ncccn2)C1 (stereo unspecified)	x	x	x	x	x	17%
COc1ccccc1NC(=O)C1=C(C)NC(SCC(=O)c2ccc(C)cc2)=C(C#N)C1c1ccco1 (stereo unspecified)	x	u	x	-23%	45µM*	0%
O=C(NC1CCCC1)C(Sc1nc2ccccc2o1)c1ccccc1 (stereo unspecified)	x	x	x	x	x	4%
COc1ccc(/C=C/c2nc(C#N)c(NCc3ccco3)o2)cc1OC	x	x	x	x	x	-65%
Cc1ccc(C(=O)N/C(=C\c2ccc(Br)cc2)c2nc(=S)[nH][nH]2)cc1	-18%	15%	45µM*	u	1%	16µM*
Cc1nc2ccccc2nc1SCC(=O)Nc1ccccc1C(F)(F)F	x	x	x	x	x	78%
O=c1c2cc3c(cc2[nH]c(=S)n1CCN1CCOCC1)OCO3	22%	u	35µM*	u	-7%	0%
COc1ccc(C(=O)N2CCCn3nc(C)c(-c4ccccc4C(C)C)c32)cc1	x	x	x	x	x	15%[176 µM]
CCOC(=O)c1c(S(=O)(=O)N2CCCC(C(=O)Nc3ccc(F)cc3)C2)c(C)n(C)c1C (stereo unspecified)	x	x	x	x	x	3%
O=C(CSc1ncnc2ccccc12)Nc1ccc(F)cc1F	x	x	x	x	x	11%
COc1cc(CNc2ccc(O)cc2)cc(Br)c1OCc1ccccc1	u	25µM*	45µM*	40µM*	22µM*	i
CN1CCN(c2oc(-c3ccccc3F)nc2S(=O)(=O)c2ccc(Cl)cc2)CC1	-35%	x	u	35µM*	-11%	x
CCOc1ccc(NC(=O)Cc2coc3cc(C)c(C(C)C)cc23)cc1S(=O)(=O)N1CCCC1	x	x	x	x	x	-8%
Cn1nc(C(=O)NCc2ccc(Cl)cc2Cl)c2ccccc2c1=O	x	x	x	x	x	-43%
COC(=O)C(CC(C)C)NC(=O)C(N)Cc1ccccc1 (stereo unspecified)	12%	45µM*	u	4%	10%	-16%
CCCC(=O)Nc1ccc(C(=O)NNC(=S)NC(=O)c2ccc(Br)o2)cc1	u	40µM*	-4%[11.4 µM]	5%	12%	-18%
CCCC(=O)n1nc(-c2ccc(Cl)cc2)nc1N	x	x	x	x	x	35%
C/C(=N\OCC(=O)OCC(=O)N(C)c1ccccc1)c1ccc2c(c1)OCO2	35%	9%[12.7 µM]	5%	79µM*	x	11%
N[C@H](CO)C(=O)O	x	12µM*!	x	x	-4%	u
CC[n+]1c(C)ccc2cc(C)ccc21	x	x	x	x	x	5.6µM*
Cc1ccc2nc3n(c2c1)[C@@H](CNCc1ccc(C(=O)O)cc1)COC3	x	x	x	x	x	5%[176 µM]
O=C(CC1SC(=O)N(c2ccccc2)C1=O)Nc1cccc2ccccc12 (stereo unspecified)	3%	u	-27%	-25%	20µM*	0%
CC(Sc1cccc[n+]1[O-])C(=O)Nc1ccc([N+](=O)[O-])cc1Cl (stereo unspecified)	42%	50µM*	-2%	-17%	-3%	-13%
O=C(CCNC(=O)c1ccc([N+](=O)[O-])cc1)NCC1COc2ccccc2O1 (stereo unspecified)	8%	50µM*	-23%	7%	x	-2%
COc1c(Cl)cccc1NC(=O)c1c(NC(=O)Cc2ccccc2)sc2c1CCCC2	x	x	-10%	x	x	x
SMILES	HP1b chromo inh	G9a block	JMJD2A Tudor inh	BAZ2B block	Sfp PPTase inh	ALOX12 inh
C#CCOCCOCCOCCNc1nc(N2CCN(C(=O)CCCCCCCCCCNC(=O)[C@H]([C@@H](C)CC)n3cc(CCCCN=C(N)N)nn3)CC2)nc(N2CCN(C(=O)CCCCCCCCCCNC(=O)[C@H](CCCN=C(N)N)n3cc(C[C@@H](C)CC)nn3)CC2)n1	x	2%[2.33 µM]	x	50µM*	x	x
Cn1cc(C(=O)N2CCN(C(=O)c3cccs3)CC2)c2ccccc21	x	x	x	x	x	-5%
CN(C)c1ccc(CNC(=O)CCc2ccc(S(=O)(=O)N3CCCCCC3)cc2)cc1	-22%	28µM*	50µM*	45µM*	x	-17%
CN1CCN(c2cnn(Cc3ccc(F)cc3)c(=O)c2Cl)CC1	x	x	x	x	x	1%
CCCCc1nc(C)cc(NCCNC(=O)C2CC3(CCNCC3)CN2)n1 (stereo unspecified)	x	x	x	x	x	112%
NS(=O)(=O)c1ccc(NC(=O)CSc2ncnc3ccccc23)cc1	38%	-32%	-13%	79µM*	9%	-1%
Cc1ccccc1CSc1nnc(NC(=O)Cc2cccs2)s1	35%	5%	-21%	71µM*	-14%	-27%
O=c1cc(N2CCN(c3cccc(C(F)(F)F)c3)CC2)nc2ccccn12	x	x	x	x	x	4%
Cc1nn(-c2ccc(C(F)(F)F)cc2)c(C)c1[C@@H]1C=C[C@@H](NC(=O)c2cccnc2)C1	x	x	x	x	x	13%[176 µM]
COc1ccc(N(C(=O)/C=C\C(=O)Nc2ccc(Cl)cc2)C(C(=O)NCc2ccco2)c2ccc(C)cc2)cc1 (stereo unspecified)	19%	11µM*	-34%	u	x	-72%
CN(C)CCN(C)[C@H]1[C@@H]2OC[C@@H](O2)[C@@H](NCc2cnc3ccccc3c2)[C@@H]1O	x	x	x	x	x	117%[176 µM]
O=C(O)CSc1nnc(-c2ccc(S(=O)(=O)N3CCCC3)cc2)n1Cc1ccco1	23%	56µM*	-35%	-5%	32µM*	u
N=c1c2c(-c3ccccc3)c(-c3ccccc3)n(Cc3ccco3)c2ncn1CCCn1ccnc1	-23%	u	u	u	-7%	3%
COc1ccc(N2CC(C)Cn3c2nc2c3c(=O)n(Cc3ccc(C)cc3)c(=O)n2C)c(OC)c1 (stereo unspecified)	-21%	35µM*	u	x	-14%	u
COc1ccc(NC(=O)CSc2[nH]c(=O)cc(C)c2C#N)cc1OC	24%	14%[59 µM]	-17%	-2%	-12%	-23%
C=CCNC(=S)N/N=C(/C)c1ccncc1	x	x	x	x	x	-13%
O=C(NC(=S)Nc1ccccc1N1CCCC1)c1ccc([N+](=O)[O-])cc1	22µM*	11µM*	25µM*	11µM*	u	u
CNC(=S)N/N=C/c1c(C)nn(-c2ccccc2)c1Cl	29%	-27%[2.33 µM]	-4%	22%	-5%	17%
